Many of the other results were omitted from the sample, so the strongest signals are more common in it than they were.
Tests used:
Test in all cases: glycan array binding signal (z-score within array); higher = stronger binding
Conditions in all cases: glycan notation: IUPAC condensed, linker removed
[1] = target: Gal(b1-4)GlcNAc(b1-3)Gal(b1-4)GlcNAc(b1-3)Gal(b1-4)GlcNAc(b1-3)Gal(b1-4)GlcNAc(b1-3)Gal(b1-4)GlcNAc(b1-2)Man(a1-3)[Gal(b1-4)GlcNAc(b1-3)Gal(b1-4)GlcNAc(b1-3)Gal(b1-4)GlcNAc(b1-3)Gal(b1-4)GlcNAc(b1-3)Gal(b1-4)GlcNAc(b1-2)Man(a1-6)]Man(b1-4)GlcNAc(b1-4)GlcNAc
Procedure, shortened: (§1)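 From the Consortium for Functional Glycomics database, 3228 arrays were curated, keeping only those whose protein sequence was available. Binding is given as a within-array Z-score averaged across arrays sharing a protein sequence and across linkers. Negative Z-scores can be read as non-binding.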

[2] = target: Gal(b1-4)GlcNAc(b1-3)Gal(b1-4)GlcNAc(b1-3)Gal(b1-4)GlcNAc(b1-3)Gal(b1-4)GlcNAc(b1-3)Gal(b1-4)GlcNAc(b1-2)[Gal(b1-4)GlcNAc(b1-3)Gal(b1-4)GlcNAc(b1-3)Gal(b1-4)GlcNAc(b1-3)Gal(b1-4)GlcNAc(b1-3)Gal(b1-4)GlcNAc(b1-6)]Man(a1-6)[Gal(b1-4)GlcNAc(b1-3)Gal(b1-4)GlcNAc(b1-3)Gal(b1-4)GlcNAc(b1-3)Gal(b1-4)GlcNAc(b1-3)Gal(b1-4)GlcNAc(b1-2)Man(a1-3)]Man(b1-4)GlcNAc(b1-4)[Fuc(a1-6)]GlcNAc
Procedure, shortened: as §1

[3] = target: Gal(b1-4)GlcNAc(b1-3)Gal(b1-4)GlcNAc(b1-3)Gal(b1-4)GlcNAc(b1-3)Gal(b1-4)GlcNAc(b1-3)Gal(b1-4)GlcNAc(b1-3)Gal(b1-4)GlcNAc(b1-2)Man(a1-3)[Gal(b1-4)GlcNAc(b1-3)Gal(b1-4)GlcNAc(b1-3)Gal(b1-4)GlcNAc(b1-3)Gal(b1-4)GlcNAc(b1-3)Gal(b1-4)GlcNAc(b1-3)Gal(b1-4)GlcNAc(b1-2)Man(a1-6)]Man(b1-4)GlcNAc(b1-4)GlcNAc
Procedure, shortened: as §1

[4] = target: Gal(b1-4)GlcNAc(b1-3)[Gal(b1-4)GlcNAc(b1-6)]Gal(b1-4)GlcNAc
Procedure, shortened: as §1

Gal3S(b1-3)GlcNAc = target: Gal3S(b1-3)GlcNAc
Procedure, shortened: as §1

Gal3S4S(b1-4)GlcNAc = target: Gal3S4S(b1-4)GlcNAc
Procedure, shortened: as §1

Gal4S(b1-4)GlcNAc = target: Gal4S(b1-4)GlcNAc
Procedure, shortened: as §1

[5] = target: GalNAc(b1-4)GlcNAc(b1-3)GalNAc(b1-4)GlcNAc
Procedure, shortened: as §1

Glc(b1-4)Glc = target: Glc(b1-4)Glc
Procedure, shortened: as §1

Glc(b1-6)Glc = target: Glc(b1-6)Glc
Procedure, shortened: as §1

[6] = target: GlcNAc(a1-4)Gal(b1-4)GlcNAc(b1-3)Gal(b1-4)GlcNAc
Procedure, shortened: as §1

[7] = target: GlcNAc(a1-6)Gal(b1-4)GlcNAc
Procedure, shortened: as §1

[8] = target: GlcNAc(b1-2)[GlcNAc(b1-4)]Man(a1-3)[GlcNAc(b1-4)][GlcNAc(b1-2)Man(a1-6)]Man(b1-4)GlcNAc(b1-4)GlcNAc
Procedure, shortened: as §1

[9] = target: GlcNAc(b1-3)Gal(b1-4)GlcNAc(b1-3)Gal(b1-4)GlcNAc(b1-3)Gal(b1-4)GlcNAc(b1-2)Man(a1-3)[GlcNAc(b1-3)Gal(b1-4)GlcNAc(b1-3)Gal(b1-4)GlcNAc(b1-3)Gal(b1-4)GlcNAc(b1-2)Man(a1-6)]Man(b1-4)GlcNAc(b1-4)[Fuc(a1-6)]GlcNAc
Procedure, shortened: as §1

GlcNAc(b1-3)GalNAc = target: GlcNAc(b1-3)GalNAc
Procedure, shortened: as §1

[10] = target: GlcNAc(b1-6)Gal(b1-4)GlcNAc
Procedure, shortened: as §1

[11] = target: Neu5Ac(a2-3)Gal(b1-3)GalNAc6S
Procedure, shortened: as §1

[12] = target: Neu5Ac(a2-3)Gal(b1-4)GlcNAc(b1-3)Gal(b1-4)GlcNAc(b1-3)[Neu5Ac(a2-3)Gal(b1-4)GlcNAc(b1-3)Gal(b1-4)GlcNAc(b1-6)]GalNAc
Procedure, shortened: as §1

[13] = target: Neu5Ac(a2-3)Gal(b1-4)[Fuc(a1-3)]GlcNAc(b1-3)Gal
Procedure, shortened: as §1

[14] = target: Neu5Ac(a2-3)Gal(b1-4)[Fuc(a1-3)]GlcNAc(b1-3)Gal(b1-4)[Fuc(a1-3)]GlcNAc(b1-3)Gal(b1-4)[Fuc(a1-3)]GlcNAc
Procedure, shortened: as §1

[15] = target: Neu5Ac(a2-3)Gal(b1-4)[Fuc(a1-3)]GlcNAc(b1-3)GalNAc
Procedure, shortened: as §1

[16] = target: Neu5Ac(a2-3)[GalNAc(b1-4)]Gal(b1-4)Glc
Procedure, shortened: as §1

Neu5Ac(a2-6)Gal = target: Neu5Ac(a2-6)Gal
Procedure, shortened: as §1

Neu5Ac(a2-6)GalNAc = target: Neu5Ac(a2-6)GalNAc
Procedure, shortened: as §1

[17] = target: Neu5Ac(a2-6)GalNAc(b1-4)GlcNAc
Procedure, shortened: as §1

Neu5Ac(b2-6)GalNAc = target: Neu5Ac(b2-6)GalNAc
Procedure, shortened: as §1

B1: ECL (Erythrina cristagalli), Q6YD91 (protein)
chain: VETISFSFSEFEPGNNDLTLQGAAIITQSGVLQLTKINQNGMPAWDSTGRTLYTKPVHIWDMTTGTVASFETRFSFSIEQPYTRPLPADGLVFFMGPTKSKPAQGYGYLGVFNNSKQDNSYQTLAVEFDTFSNPWDPPQVPHIGIDVNSIRSIKTQPFQLDNGQVANVVIKYDASSKILLAVLVYPSSGAIYTIAEIVDVKQVLPEWVDVGLSGATGAQRDAAETHDVYSWSFHASLPETND
[1]
  glycan array binding signal (z-score): 3.35
[2]
  glycan array binding signal (z-score): 5.32
[3]
  glycan array binding signal (z-score): 2.02
[4]
  glycan array binding signal (z-score): 3.6
Gal3S(b1-3)GlcNAc
  glycan array binding signal (z-score): -0.33
Gal3S4S(b1-4)GlcNAc
  glycan array binding signal (z-score): -0.359
Gal4S(b1-4)GlcNAc
  glycan array binding signal (z-score): -0.487
[5]
  glycan array binding signal (z-score): 3.31
Glc(b1-4)Glc
  glycan array binding signal (z-score): -0.25
Glc(b1-6)Glc
  glycan array binding signal (z-score): -0.304
[6]
  glycan array binding signal (z-score): -0.028
[7]
  glycan array binding signal (z-score): -0.358
[8]
  glycan array binding signal (z-score): -0.235
[9]
  glycan array binding signal (z-score): 0.001
GlcNAc(b1-3)GalNAc
  glycan array binding signal (z-score): -0.196
[10]
  glycan array binding signal (z-score): -0.23
[11]
  glycan array binding signal (z-score): -0.378
[12]
  glycan array binding signal (z-score): -0.038
[13]
  glycan array binding signal (z-score): -0.424
[14]
  glycan array binding signal (z-score): -0.241
[15]
  glycan array binding signal (z-score): -0.17
[16]
  glycan array binding signal (z-score): -0.505
Neu5Ac(a2-6)Gal
  glycan array binding signal (z-score): -0.186
Neu5Ac(a2-6)GalNAc
  glycan array binding signal (z-score): -0.481
[17]
  glycan array binding signal (z-score): -0.3
Neu5Ac(b2-6)GalNAc
  glycan array binding signal (z-score): -0.388
